In PubChem BioAssay (Tox21):
Inconclusive results are not listed. Unmarked numbers belong to inactive results. Calls follow the shape of the full dose curve.

Target: Beta-2 adrenergic receptor (Homo sapiens) (UniProt P07550)
Assay: Adrenergic beta2 receptor (ADRB2) small molecule agonists, cell-based qHTS assay (AID 1963593);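 also: CHO cells stably overexpressing human ADRB2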
Conditions: CHO-ADRB2 cells, cAMP HTRF, 30 min; series mostly up to 42.5 µM; activation: at the top concentration
Procedure, shortened: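 CHO cells stably over-expressing ADRB2 were plated overnight at 37C, then dosed with compounds plus a stimulation mix containing 100uM IBMX and 25uM Ro-20-1724 for 0.5hr at room temperature. cAMP was measured by HTRF competition, 1hr.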
% is scaled to controls: 0 for no effect and ±100 for the full control effect.

Chain of Beta-2 adrenergic receptor (Homo sapiens) (P07550 whole entry, looked up): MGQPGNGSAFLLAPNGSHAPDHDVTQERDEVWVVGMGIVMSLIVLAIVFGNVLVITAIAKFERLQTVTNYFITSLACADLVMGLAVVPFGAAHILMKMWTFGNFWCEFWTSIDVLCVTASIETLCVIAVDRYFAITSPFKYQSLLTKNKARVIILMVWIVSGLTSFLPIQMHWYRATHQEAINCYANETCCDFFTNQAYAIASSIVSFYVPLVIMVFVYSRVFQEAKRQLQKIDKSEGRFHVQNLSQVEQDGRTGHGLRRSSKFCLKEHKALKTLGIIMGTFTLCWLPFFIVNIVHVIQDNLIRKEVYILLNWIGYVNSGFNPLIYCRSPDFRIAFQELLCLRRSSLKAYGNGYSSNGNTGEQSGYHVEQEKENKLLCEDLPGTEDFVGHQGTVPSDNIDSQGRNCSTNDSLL

| Structure (SMILES) | activation |
| --- | --- |
| CC(C)NCCCC1(C(N)=O)c2ccccc2-c2ccccc21 | 17.1% |
| CC(C)=CCC[C@@](C)(O)[C@H]1CC=C(C)CC1 | -3.03% |
| O=P(O)(O)OCC(O)CO (stereo not drawn) | 1.22% |
| O=C1c2ccccc2C(=O)N1CO | 2.95% [at 92.4 µM] |
| C[N+]12CCC(CC1)C(OC(=O)C(O)(c1ccccc1)c1ccccc1)C2 (stereo not drawn) | 9.65% |
| Nc1nc2c(ncn2COCCO)c(=O)[nH]1 | 7.62% |
| C[N+]1(CC2COC(c3ccccc3)(c3ccccc3)O2)CCCCC1 (stereo not drawn) | 0.0566% [at 19 µM] |
| CC(C)c1ccc(C#N)cc1 | -19.6% [at 92.4 µM] |
| CO[C@@H]1[C@H](OC(=O)/C=C/C=C/C=C/C=C/C(=O)O)CC[C@]2(CO2)[C@H]1[C@@]1(C)O[C@@H]1CC=C(C)C | -12.4% [at 92.4 µM] |
| FC(F)(F)c1ccc(Cl)cc1Cl | -8.45% [at 92.4 µM] |
| CN1Cc2cc(C(=O)N3CCC(C4CCNCC4)CC3)ccc2N[C@@H](CC(=O)O)C1=O | -0.913% |
| Cc1cc(C(=O)O)ccc1[N+](=O)[O-] | 4.9% [at 92.4 µM] |
| CC(=O)c1c(C)cc(C(C)(C)C)cc1C | 16.3% [at 92.4 µM] |
